High-throughput results deposited in PubChem by National Center for Advancing Translational Sciences (NCATS).
Only some compounds are listed: those with a hit (about 21% of all), similar ones and a draw of the others.
NS1 function inh = qHTS Assay for Inhibitors of Influenza NS1 Protein Function | Potency, µM (titrated, usually from 46.1 µM), for inactives: at the top dose activity, positive = more growth | 270,000 tested, 0.4% active; calls by dose curve; further: potency means the concentration at half of the fitted maximal effect; actives are rising curves; nearly all actives have a fitted effect of over 50% in size
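Recovery from NS1-induced slow growth read by OD600 in budding yeast switched to galactose assay medium (pH 6.0, -URA) at 1:100 dilution. Compound 23 nl per well; the matching strain lacking NS1 serves as control.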
Shiga toxin inh = A qHTS for Small Molecule Inhibitors of Shiga Toxin | Vero cells, Shiga toxin protein synthesis inhibition reporter | inhibition, % at 38.7 µM | 290,000 tested, 9.2% active; in the data active means inhibition mostly above about 28%, no sharp cut-off; inactive means mostly below about 43%; further: 0% is about no effect
Pf growth 48h = Primary qHTS for delayed death inhibitors of the malarial parasite plastid, 48 hour incubation; AID 504832, 2011; Potency, µM (top dose mostly 28.7 µM), for inactives: at the highest dose activity change, negative = inhibition, usual class: inhibitors; P. falciparum luciferase growth in erythrocytes, 48 h; 310,000 tested, 5.9% active; further: potency means the concentration at half of the fitted maximal effect; on the % scale 0 is the no-effect control and ±100 the full control effect
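Luciferase-expressing parasites in RBCs, 2% Hct / 0.1% parasitemia final; RPMI 1640 + 0.5% Albumax; 37 C, 5% CO2, one generation; luminescence read-out, lower signal = inhibition.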
CHX counter-1 = Cycloheximide Counterscreen for Small Molecule Inhibitors of Shiga Toxin; 300,000 tested, 12% active; cell reporter, cycloheximide protein synthesis inhibition counterscreen; max response, %; in the data active means max response mostly above about 13%, no sharp cut-off; inactive means mostly below about 14%; further: read at 38.3 µM for the half of the compounds with a filed dose; 0% is about no effect
Pf growth 96h = Primary qHTS for delayed death inhibitors of the malarial parasite plastid, 96 hour incubation; AID 504834, 2011; Potency, µM (highest dose often 28.7 µM), inactives show top-dose activity change, negative = inhibition, usual class: inhibitors; 320,000 tested, 6.9% active; P. falciparum luciferase reporter growth, 96 h; further: potency means the concentration at half of the fitted maximal effect; on the % scale 0 is the no-effect control and ±100 the full control effect
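P. falciparum expressing integrated firefly luciferase grown in erythrocytes (2% hematocrit, 0.05% parasitemia final) with compounds for 96 hours at 37 C, 5% CO2. Growth inhibition read as loss of luminescence after adding luciferase detection reagent.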
Giardia FBPA inh = qHTS Assay for Inhibitors of Fructose-1,6-bisphosphate Aldolase from Giardia Lamblia; Potency, µM (titrated, usually from 59.6 µM), for inactives: at the top dose activity, negative = inhibition, hits mostly inhibitors; purified Giardia FBPA; A8B2U2; AID 2451, 2010; 290,000 tested, 0.71% active; further: potency means the concentration at half of the fitted maximal effect; on the % scale 0 is the no-effect control and ±100 the full control effect; nearly all actives have a fitted effect of over 55% in size
Target sequence (A8B2U2 whole entry, looked up): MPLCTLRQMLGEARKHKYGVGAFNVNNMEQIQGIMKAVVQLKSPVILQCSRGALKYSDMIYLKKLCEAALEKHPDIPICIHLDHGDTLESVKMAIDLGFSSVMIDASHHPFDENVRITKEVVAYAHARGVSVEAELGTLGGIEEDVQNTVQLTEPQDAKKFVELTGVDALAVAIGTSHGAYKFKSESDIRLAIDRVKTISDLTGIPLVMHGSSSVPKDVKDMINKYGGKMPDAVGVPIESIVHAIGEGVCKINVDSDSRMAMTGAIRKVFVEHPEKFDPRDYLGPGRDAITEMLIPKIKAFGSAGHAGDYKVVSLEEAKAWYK
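40 nM FBPA preincubated 10 min at RT with compound (up to 57.5 uM final), then substrate plus GAPDH/TPI/NAD/arsenate coupling and diaphorase/resazurin added. Fluorescence read after 20 min at RT, 525/598 nm.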
CHX counter-2 = Cycloheximide Counterscreen for Small Molecule Inhibitors of Shiga Toxin (Confirmatory); shares compounds with Shiga toxin inh; Cycloheximide counterscreen, protein synthesis reporter, Shiga toxin assay; Potency, µM (series often up to 38.3 µM), for the others: at the top dose activity (activation), usual class: activators; 510 tested, 3% active; calls by dose curve; further: potency means the concentration at half of the fitted maximal effect; 0% is about no effect
Flu NS1 inh = Assay for Inhibitors of Influenza NS1 Protein Function: Hit Validation. 1,400 tested, under 10 active. shares compounds with NS1 function inh. influenza NS1 function cell assay, 15-point titration. activity change, negative = inhibition, % at 32.9 µM; calls by dose curve; further: 0% is about no effect
An asterisk follows results filed as active; i = inactive; ? = inconclusive; · = no result given; + = active, no number; [ ] = dose if it differs, or a comment. Unless noted, the call rests on the fitted dose curve; in most records, active means well fitted curve in the direction sought with a large enough effect; inconclusive means small, poorly fitted or top-dose-only effect, or another doubt; inactive means no such curve, though single readings can be large; an effect the other way counts as inactive or inconclusive.

SMILES | NS1 function inh | Shiga toxin inh | Pf growth 48h | CHX counter-1 | Pf growth 96h | Giardia FBPA inh | CHX counter-2 | others
COc1ccccc1N(CC(=O)Nc1cccc(C(F)(F)F)c1)S(C)(=O)=O | 2% | -1 | -1% | -2 | 3% | -6% | ·
Cc1ccc(CCN2C(=O)c3ccccc3C2C(=O)NCc2cccnc2)cc1 (stereo unspecified) | · | 20 | i | 5 | 101% | -2% | ·
COC(=O)CN1CCC(=O)c2ccccc2S1(=O)=O | · | -8 | · | 5 | · | 3% | ·
Cc1nnc(NC(=O)C2CCN(S(=O)(=O)c3ccc(Cl)cc3)CC2)s1 | · | -7 | -2% | 2 | 11% | 3% | ·
CCCOc1ccc(CCC(=O)N/N=C/c2ccco2)cc1 | -4% | 19 | ? | -1 | ? | 0% | ·
CS(=O)(=O)N(CC(=O)Nc1ccccc1Sc1ccccc1)C1CCCCC1 | ? | 44* | · | 5 | -7% | 10% | -1% | Flu NS1 inh=-1
Cc1cc(N/C=C\c2nnnn2-c2ccccc2)no1 | -2% | 30* | -9% | 7 | 65% | 3% | ?
CC(=O)Nc1ccc(S(=O)(=O)Nc2cccc(-c3nc4cc(C)ccc4o3)c2)cc1 | -34% | · | · | · | · | · | ·
O=c1c2ccccc2ncn1-c1ccccc1C(F)(F)F | 5% | 25 | -28% | 2 | 35% | 0% | ·
CSC1=NCCN1C(=O)c1ccc2c(c1)OCO2 | ? | -9 | ? | 5 | ? | 1% | · | Flu NS1 inh=0
O=C(c1ccco1)N1CCN(C(=O)c2cc(-c3ccccn3)nc3ccc(Cl)cc23)CC1 | -3% | 32* | ? | 5 | 11% | -30% | -1%
COc1ccc(S(=O)(=O)Nc2c(C(=O)O)[nH]c3ccccc23)cc1OC | 8% | 30* | 4% | 16 | -18% | 25% | 5%
NS(=O)(=O)c1cc(C(=O)NCC2CCCCC2)ccc1Cl | 5% | 56* | ? | -3 | ? | -1% | 2%
COCCn1c(C)nnc1SCC(=O)NNC(=O)c1ccc(Br)cc1 | 3% | -5 | 0% | -3 | 25% | -1% | ·
Cc1cccn2cc(-c3cccc(S(=O)(=O)N4CC(C)OC(C)C4)c3)nc12 (stereo unspecified) | -43% | 28* | -18% | -1 | ? | · | -1%
CN(/C(=N\S(=O)(=O)c1ccccc1)c1ccccc1)c1ccc(O)cc1 | · | 21 | ? | -6 | ? | 1% | ·
COc1ccc(NC(=O)c2c(Cl)n(C)c3ccccc23)cc1 | 0% | 40* | 35% | 11 | 139% | 0% | 13µM*
COc1ccc(CN2CC(C(=O)NCCCN3CCCCC3)CC2=O)cc1 (stereo unspecified) | -8% | 7 | 23% | -1 | -3% | -8% | ·
CC(=O)c1cccc(N2C(=O)C3C4CCC(C4=C(C)C)C3C2=O)c1 (stereo unspecified) | ? | 25* | -17% | 1 | -17% | -9% | -3%
COc1ccc(SCCN2CCN(CCc3ccccc3)CCC2=O)cc1 | · | 0 | · | 15 | · | -1% | ·
CCN(C(=O)COC(=O)CNC(=O)C1CCCCC1)c1ccccc1 | · | · | 39% | · | 103% | · | ·
C[C@@H](C(=O)Cc1ccc2ccccc2c1)[C@@H]1C[C@@]1(C)[C@@H](NP(=O)(c1ccccc1)c1ccccc1)c1ccccc1 | · | · | · | · | · | -1% | ·
COc1cc(NC(=O)CN(C)S(=O)(=O)c2ccc3c(c2)CC(C)N3C(C)=O)cc(OC)c1 (stereo unspecified) | 9% | -12 | 0% | -7 | ? | · | ·
Cc1cc(C)n(-c2nc3c(c(=O)[nH]c(=O)n3C)n2Cc2cccc(Br)c2)n1 | 0% | 84* | ? | 4 | 3%[5.75 µM] | 1% | -3%
COC(=O)[C@@H](Cc1c[nH]c2ccccc12)NC(=O)C1CCCN(S(=O)(=O)c2ccc(C)cc2)C1 (stereo partly specified) | 5% | -15 | ? | -5 | ? | 1% | ·
SMILES | NS1 function inh | Shiga toxin inh | Pf growth 48h | CHX counter-1 | Pf growth 96h | Giardia FBPA inh | CHX counter-2 | others
CCCNC(=O)c1ccc2snnc2c1 | 2% | 29* | 38% | 5 | ? | 7% | -2%
O=C(NCC(=O)N1CCN(c2ccccn2)CC1)c1ccc(Br)o1 | -6% | 36* | 14% | 9 | 10% | · | -3%
CC1CCCC(C)N1C(=O)Cn1nnc(-c2ccccc2)n1 (stereo unspecified) | -6% | 33* | -5% | 4 | 38% | -9% | -1%
CNS(=O)(=O)c1cccc(C(=O)NNC(=O)c2ccc(COc3ccccc3)cc2)c1 | 9% | -3 | -2% | 2 | 29% | -2% | ·
Cc1ccc(OCC(=O)NNC(=O)CCC(=O)Nc2ccc(C)cc2C)cc1 | -13% | 35* | 30% | -2 | 13% | 7% | -1%
CCOC(=O)CCSc1cc(C)c2ccccc2n1 | -3% | 23 | -8% | 2 | ? | 1% | ·
COc1ccc(C(=O)Nc2cccc3nc(C)ccc23)cc1OC | ? | 24* | 13% | 10 | 55% | 2% | 1%
Cc1ccccc1S(=O)(=O)Nc1ncnc2ccccc12 | -8% | 33* | 6% | -1 | -6% | 4% | -2%
O=C(Nc1ccc(Cl)cc1)c1ccncc1 | -25% | 52* | 47% | 20 | 36% | 2% | ?
COc1cc2c(c(OC)c1OC)-c1c(cc(OC)c(OC)c1OC)CC(C)C(C)C2 (stereo unspecified) | · | 32* | · | 8 | · | -2% | 2%
N#Cc1cc2c(nc1SCC(=O)Nc1cc(Cl)ccc1Cl)C1CCN2CC1 | 0% | 48* | ? | -2 | ? | -3% | ?
C=C1CCC(O)C/C1=C/C=C1\CCC[C@]2(C)[C@@H]([C@H](C)CCCC(C)C)CC[C@@H]12 (stereo partly specified) | · | 65* | · | 9 | · | 0% | 0%
Cc1ccc(C(C(=O)NCc2ccco2)N(C(=O)Cn2nnc3ccccc32)c2ccccc2)o1 (stereo unspecified) | -31% | 64* | ? | 4 | 15% | -2% | 5%
Cc1ccc(C2(O)CN(c3ccccc3C)C3=[N+]2CCS3)cc1 (stereo unspecified) | -5% | 48* | ? | -3 | -1% | -5% | -1%
N=c1c(S(=O)(=O)c2ccc(Cl)cc2)cc2c(=O)n3ccccc3nc2n1C1CCCCC1 | -31% | + | 52% | 14 | ? | · | -1%
